Screens as filed in PubChem BioAssay.
FBPA Giardia inh – blocks Giardia fructose-bisphosphate aldolase activity. A8B2U2. purified Giardia FBPA. Potency, µM (doses to about 59.6 µM), inactives show top-dose activity, negative = inhibition, usual class: inhibitors. 0.71% of 290,000 active. AID 2451; further: potency means the concentration at half of the fitted maximal effect; nearly all actives have a fitted effect of over 55% in size
Target sequence (A8B2U2 whole entry, looked up): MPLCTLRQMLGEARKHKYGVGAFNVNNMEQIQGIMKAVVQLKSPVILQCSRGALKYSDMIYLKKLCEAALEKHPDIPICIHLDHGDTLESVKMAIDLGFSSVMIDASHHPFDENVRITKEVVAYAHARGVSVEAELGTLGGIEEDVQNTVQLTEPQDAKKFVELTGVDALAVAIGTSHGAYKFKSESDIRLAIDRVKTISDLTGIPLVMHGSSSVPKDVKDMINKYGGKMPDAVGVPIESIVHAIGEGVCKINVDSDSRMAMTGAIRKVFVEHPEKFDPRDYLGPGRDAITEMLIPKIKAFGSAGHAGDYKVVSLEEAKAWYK
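Giardia FBPA (40 nM reagent) was preincubated 10 min at RT with compound (up to 57.5 uM final), then substrate plus GAPDH/TPI/NAD/arsenate coupling system with diaphorase/resazurin was added; resorufin fluorescence (525/598 nm) was read after 20 min.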
HCMV antiviral – blocks human cytomegalovirus replication; HFF cells, HCMV-luciferase reporter, 72 h; active compounds read low; activity change, negative = inhibition, % at 57.5 µM; 4.5% of 410,000 active; AID 1259415; in the data active means activity change below about -60%; inconclusive means no clear call, values can overlap the other calls; inactive means above about -39%
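Human foreskin fibroblasts infected with luciferase-reporter HCMV at MOI 1 PFU/cell, compounds at two doses. Luciferase measured 72 h post infection; normalized to buffer-only basal and Salinomycin (10uM) controls.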
HCV inhibitor – blocks hepatitis C virus; Huh7.5.1 HCVcc-Cre infection, luciferase reporter, 44 h; Potency, µM (series often up to 41.8 µM), for the others: at the top dose activity change, negative = inhibition, usual class: inhibitors; 3.4% of 340,000 active; further: potency means the concentration at half of the fitted maximal effect
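Cells (1,000/well) were plated 4 h before compound, then infected with HCVcc-Cre virus (~0.5 moi). After 44 h further culture, infection was read as luciferase luminescence following a 15 min substrate incubation at room temperature.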
VACV mCherry inh – inhibitors of vaccinia virus infection (mCherry reporter signal); Vaccinia virus mCherry reporter infection, fluorescence; Potency, µM (titrated, usually from 36.5 µM), without a hit: top-dose activity change, negative = inhibition, actives largely listed as inhibitors; 0.63% of 310,000 active; calls by dose curve; tested in A549 cells; further: potency means the concentration at half of the fitted maximal effect; nearly all actives have a fitted effect of over 35% in size
VACV Venus inh – inhibitors of vaccinia virus (Venus reporter); AID 720580; 0.46% of 330,000 active; Potency, µM (titrated, usually from 36.5 µM), inactives show at the top dose activity change, negative = inhibition, actives largely listed as inhibitors; Vaccinia virus Venus reporter expression, fluorescence; calls by dose curve; tested in A549 cells; further: potency means the concentration at half of the fitted maximal effect; nearly all actives have a fitted effect of over 30% in size
FMDV inh – foot and mouth disease virus antiviral activity | FMDV antiviral cell-based qHTS | Potency, µM (doses to about 57.9 µM), for the others: at the top dose activity change, negative = inhibition, most hits filed as inhibitors | 1.2% of 410,000 active | AID 1159524; calls by dose curve; tested in HEK293T cells; further: read-out not given here; potency means the concentration at half of the fitted maximal effect; nearly all actives have a fitted effect of over 45% in size
* = called active by the depositor; i = inactive; ? = inconclusive; nt = no result shown; [ ] = another dose, or the depositor's remark. A selection: hits, their analogues and other compounds. The true share with any hit is near 7.5%. Unless noted, the call rests on the fitted dose curve; in most records, active means well fitted curve in the direction sought with a large enough effect; inconclusive means small, poorly fitted or top-dose-only effect, or another doubt; inactive means no such curve, though single readings can be large; an effect the other way counts as inactive or inconclusive. On the % scale 0 is the no-effect control and ±100 the full control effect.

SMILES	FBPA Giardia inh	HCMV antiviral	HCV inhibitor	VACV mCherry inh	VACV Venus inh	FMDV inh
Cc1ccc(S(=O)(=O)N2CCC(C(=O)OCC(=O)N(Cc3ccccc3)C(C)C)CC2)cc1C	nt	-3	nt	-9%	-16%	-7%
CC(Sc1nc(N)cc(=O)[nH]1)C(=O)Nc1sc2c(c1C#N)CCCC2 (stereo not given)	3%	-66*	?	-26%	-16%	?
Cc1cccc2cc(COC(=O)c3cccs3)c(=O)[nH]c12	1%	-65*	-4%	-20%	-13%	0%
OCCN1CCN(C(=S)c2ccc(Cl)c(Cl)c2)CC1	13µM*	7	3%	nt	nt	-20%
O=C(N/N=C/c1cccc(O)c1)c1ccc2c(c1)OCCO2	nt	157	8%	nt	nt	57%
COc1cc(/C=C2\CCC/C(=C\c3ccc(O)c(OC)c3)C2=O)ccc1O	-7%	-101*	13µM*	6.3µM*	?	?
O=C(N/N=C/c1ccc([N+](=O)[O-])o1)c1cc2c(ccc3ccccc32)o1	-17%	-72*	?	nt	nt	2%
COc1ccc(N2CC(NC(=O)C3CCCCC3)CC2=O)cc1OC (stereo not given)	nt	-35	nt	8%	3%	-7%
Cc1ccc2c(c1)nnn2C1CCN(CC(=O)c2ccc(Cl)cc2)CC1	-5%	-16	-18%	9%	7%	20%
Cc1cc(C)c(NC(=S)N2CCC(N(C)CC3CCCO3)CC2)c(C)c1 (stereo not given)	-2%	-72*	10%	nt	nt	-14%
NC(=O)C1CCN(c2nc(-c3ccccc3Br)cs2)CC1	nt	-74*	nt	nt	nt	67%
N#Cc1ccc(Sc2nc3ccccc3[nH]2)cc1C#N	-13%	-77*	-5%	nt	nt	-24%
Cc1cc(S(=O)(=O)Nc2cc3c(cc2N2CCOCC2)n(C)c(=O)n3C)ccc1F	nt	29	nt	0%	-11%	-5%
c1ccc2c(c1)[nH]c1c(NCC3CCCO3)ncnc12 (stereo not given)	-6%	-9	?	?	-30%	?
CC1CC(C)CN(C(=O)CN2C(=O)NC3(CCCCCCC3)C2=O)C1 (stereo not given)	nt	?	14%	nt	nt	1%
CCCC[C@@H]1C[C@H]1C(NC(=O)c1cccs1)c1ccc(-c2ccccc2)cc1 (stereo not given in full)	-1%	nt	nt	nt	nt	nt
CC1CC(C)CN(C(=O)c2cccc(S(=O)(=O)N(C)c3ccccc3)c2)C1 (stereo not given)	nt	?	32µM*	i	-12%	0%
O=C(Nc1ccc(Cc2ccncc2)cc1)c1ccc(S(=O)(=O)N2CCCC2)cc1	4%	-87*	5µM*	-24%	-2%	16µM*
COc1cccc(N2CCN(C(=O)c3ccc(CS(=O)c4ccccc4Cl)o3)CC2)c1 (stereo not given)	nt	-96*	?	nt	nt	-9%
CC(CCc1ccc(O)cc1)NCCC(c1ccccc1)c1ccccc1 (stereo not given)	-26%	-10	14µM*	?	-17%	25%
CC(C)OCCCNC(=O)c1cn(C)c2ccc(S(=O)(=O)N(C)C3CCCCC3)cc2c1=O	nt	-20	-9%	-15%	-1%	23%
S=C(NCCN(C1CCCCC1)C1CCCC1)Nc1cccc(Cl)c1	9%	-85*	13µM*	?	?	-16%
CCN(CC)CCSc1nnc2c3ccccc3n(Cc3ccccc3)c2n1	0%	?	11µM*	nt	nt	-30%
COc1ccc(-c2csc(NC(=O)CSCc3c(C)noc3C)n2)cc1OC	nt	-13	?	-3%	-16%	40µM*
CC(C)Oc1ccc(CN=C(N)N=C(N)N)cc1Cl	-5%	-75*	?	?	-4%	?
SMILES	FBPA Giardia inh	HCMV antiviral	HCV inhibitor	VACV mCherry inh	VACV Venus inh	FMDV inh
Cc1cc(C)cc(OCC(O)CN2CCN(C(=O)c3ccco3)CC2)c1 (stereo not given)	8%	-37	6%	-13%	-14%	-4%
COC(=O)CN1C(=O)[C@H]2[C@@H](c3ccc(C)o3)N3C(=O)CN(Cc4ccccc4)C(=O)[C@@]3(C)[C@H]2C1=O	-2%	-83*	13%	i	3%	-5%
O=C(Nc1ccncc1)c1cncc(Br)c1	-14%	-32	17%	-4%	-7%	2%
COc1ccc2[nH]c3nc(SCC(=O)NNC(=O)c4ccc(OC)c(OC)c4)nnc3c2c1	-7%	-15	1%	nt	nt	7.1µM*
O=C(NCCc1ccccc1)c1cccc(NC(=O)C2CC2)c1	nt	103	0.56µM*	0%	-18%	64%
Oc1ccc(C[C@H]2CNC(=S)N2CC2CCCN2C[C@H](Cc2ccccc2)N2C[C@H](Cc3ccc(O)cc3)N(CCc3ccccc3)C2=S)cc1 (stereo not given in full)	nt	?	2.2µM*	?	?	0%
O=C(c1ccc(S(=O)(=O)N2CCCC2)cc1)N(c1ccc(F)cc1)C1C=CS(=O)(=O)C1 (stereo not given)	0%	-69*	10%	-13%	-13%	-11%
N#Cc1ccc(/C=C2/C=Cc3ccccc32)cc1	nt	nt	nt	i	-14%	nt
O=C1N/C(=C/c2ccc(N3CCOCC3)o2)C(=O)N1c1cccc(Cl)c1	-25%	-100*	?	nt	nt	-17%
CCCC(=O)NC(=S)c1c(C)n(C)n(-c2ccccc2)c1=O	-3%	35	5%	0%	-9%	-12%
COc1cccc(-n2c(=O)c3sc4ccccc4c3n(CC(=O)Nc3cccc(Cl)c3)c2=O)c1	nt	8	nt	-6%	-11%	-5%
COc1cc([C@H]2Oc3c(OC)cc(CCCO[C@@H]4O[C@H](CO)[C@@H](O)[C@H](O)[C@H]4O)cc3[C@@H]2CO)ccc1O	nt	18	2%	10%	8%	0%
C/C(=N\NC(=O)c1cc(C)nc2ccccc12)c1ccccn1	nt	-114*	2.8µM*	nt	nt	-26%
CCOc1nc2cccc(C(=O)OC(C)OC(=O)OC3CCCCC3)c2n1Cc1ccc(-c2ccccc2-c2nn[nH]n2)cc1 (stereo not given)	4%	-86*	nt	-30%	-25%	-8%
COc1ccc(CN2CCN(C(=O)Cn3ncn4cccc4c3=O)CC2)c(OC)c1OC	-1%	-64*	?	nt	nt	?
Cc1cc2nccc(/C=C/c3ccc(N(C)C)cc3)c2cc1C	nt	nt	nt	i	1%	nt
O=C(NCCN1CCC(n2c(=O)[nH]c3ccccc32)CC1)c1ccc(Cl)c(Cl)c1	nt	-29	nt	-7%	-1%	?
O=C(c1ccc(Br)cc1)C(CN1CCOCC1)c1ccccc1 (stereo not given)	-10%	-2	1%	i	-19%	18µM*
COCCN(C(=O)COC(=O)/C=C/c1ccco1)c1c(N)n(Cc2ccccc2)c(=O)[nH]c1=O	-1%	12	1%	-19%	-13%	-19%
CCOc1ccc(N(C(C)C(=O)N2CCCC2)S(C)(=O)=O)cc1 (stereo not given)	4%	3	-8%	-8%	12%	-5%
CCOC(=O)c1sc2nc(C)nc(NCc3ccc(F)cc3)c2c1C	7%	?	?	-22%	-18%	-11%
CC1Sc2ccc(S(=O)(=O)CCC(=O)N3CCN(c4ccccc4F)CC3)cc2NC1=O (stereo not given)	4%	-70*	?	?	-17%	?
Cc1cc(C)c2nc(SCC#N)cc(C)c2c1	2%	-16	?	-8%	-16%	nt
